Among the data in article PMC7862700, “An all-to-all approach to the identification of sequence-specific readers for epigenetic DNA modifications on cytosine” are binding signal values, retold here.

Common to all, as to test: DAPPL (digital affinity profiling via proximity ligation, sequencing); 10 mM Tris-HCl pH 7.5, 50 mM NaCl, 1 mM DTT, 4% glycerol, room temperature, 30 min; GST-TFs on glutathione beads, 16-mer random dsDNA library, 0.1% formaldehyde crosslink after washing; high values mean tight binding
What all share (details): protein: recombinant; tags: N-terminal GST; dsDNA, one strand shown

The target in one assay is T1, FLI1 (Homo sapiens, UniProt Q01543 1-452).
T1 sequence: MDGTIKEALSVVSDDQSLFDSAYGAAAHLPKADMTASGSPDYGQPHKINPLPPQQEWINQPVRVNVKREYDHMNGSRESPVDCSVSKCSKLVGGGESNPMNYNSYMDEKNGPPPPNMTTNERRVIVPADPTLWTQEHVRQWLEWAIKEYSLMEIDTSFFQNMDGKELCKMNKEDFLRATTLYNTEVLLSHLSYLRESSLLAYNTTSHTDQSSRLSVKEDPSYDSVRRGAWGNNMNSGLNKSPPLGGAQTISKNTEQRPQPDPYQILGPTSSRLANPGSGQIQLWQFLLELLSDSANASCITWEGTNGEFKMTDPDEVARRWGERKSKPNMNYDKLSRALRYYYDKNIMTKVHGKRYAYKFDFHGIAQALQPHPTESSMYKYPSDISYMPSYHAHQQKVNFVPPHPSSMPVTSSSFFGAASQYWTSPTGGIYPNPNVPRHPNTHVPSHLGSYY
Put shortly:
(§1)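 Pools were built from human transcription factors expressed in yeast as GST fusions, captured on glutathione beads and DNA-barcoded, along with a tag-only sample. Incubation with 200 nmole of a 16-mer random double-stranded DNA library lasted 30 min at room temperature in Tris/NaCl/DTT/glycerol buffer, and was followed by washing, 0.1% formaldehyde crosslinking, proximity ligation, PCR amplification and Illumina NextSeq500 sequencing. Binding signal is the quotient of each hexamer's read frequency for a factor and its frequency for the tag-only sample.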

Another assay deals with T2, ELK1 (Homo sapiens, UniProt P19419 1-428).
T2 sequence: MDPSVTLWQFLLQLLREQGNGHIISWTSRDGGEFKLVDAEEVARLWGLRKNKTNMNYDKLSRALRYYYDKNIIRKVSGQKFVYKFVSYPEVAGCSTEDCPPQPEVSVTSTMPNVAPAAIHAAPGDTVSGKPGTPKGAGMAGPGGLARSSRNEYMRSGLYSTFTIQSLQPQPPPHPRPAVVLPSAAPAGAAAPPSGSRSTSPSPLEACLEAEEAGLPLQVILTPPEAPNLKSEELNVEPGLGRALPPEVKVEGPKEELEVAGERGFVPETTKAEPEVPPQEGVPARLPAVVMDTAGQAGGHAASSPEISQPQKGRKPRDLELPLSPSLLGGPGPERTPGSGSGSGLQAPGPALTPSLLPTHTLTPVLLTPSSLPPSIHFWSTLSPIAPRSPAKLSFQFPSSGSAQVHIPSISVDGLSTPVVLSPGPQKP
Put shortly: as §1

Another assay has as its target T3, GABPA (Homo sapiens, UniProt Q06546 1-454).
T3 sequence: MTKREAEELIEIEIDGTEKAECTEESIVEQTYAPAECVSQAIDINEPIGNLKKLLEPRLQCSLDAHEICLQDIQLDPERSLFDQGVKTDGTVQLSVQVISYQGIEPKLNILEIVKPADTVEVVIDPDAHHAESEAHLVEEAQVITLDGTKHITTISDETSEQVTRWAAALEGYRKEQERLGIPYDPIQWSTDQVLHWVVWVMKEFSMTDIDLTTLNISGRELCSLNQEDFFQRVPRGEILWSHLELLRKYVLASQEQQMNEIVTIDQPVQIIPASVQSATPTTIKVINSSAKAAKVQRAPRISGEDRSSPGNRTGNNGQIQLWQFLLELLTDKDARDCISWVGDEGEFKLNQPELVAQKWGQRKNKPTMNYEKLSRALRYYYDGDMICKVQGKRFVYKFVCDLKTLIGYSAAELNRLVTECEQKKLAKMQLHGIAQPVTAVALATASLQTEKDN
Put shortly: as §1

A further assay concerns the target T4, ERG (Homo sapiens, UniProt P11308 1-479).
T4 sequence: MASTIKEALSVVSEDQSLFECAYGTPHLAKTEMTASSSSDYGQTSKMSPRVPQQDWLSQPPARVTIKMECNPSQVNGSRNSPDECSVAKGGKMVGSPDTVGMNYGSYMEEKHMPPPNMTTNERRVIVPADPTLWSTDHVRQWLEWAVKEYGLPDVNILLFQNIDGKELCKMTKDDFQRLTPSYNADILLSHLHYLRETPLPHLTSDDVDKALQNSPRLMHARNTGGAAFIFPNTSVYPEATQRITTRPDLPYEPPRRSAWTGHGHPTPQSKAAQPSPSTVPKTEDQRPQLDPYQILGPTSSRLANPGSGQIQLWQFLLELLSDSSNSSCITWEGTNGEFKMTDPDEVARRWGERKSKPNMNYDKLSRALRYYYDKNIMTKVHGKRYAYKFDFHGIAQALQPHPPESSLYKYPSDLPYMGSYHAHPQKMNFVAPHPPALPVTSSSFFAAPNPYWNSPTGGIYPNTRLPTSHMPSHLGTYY
Put shortly: as §1

Another assay deals with ELF1 (Homo sapiens, UniProt P32519 1-619). Put shortly:
as §1

The next assay concerns the target T5, EHF (Homo sapiens, UniProt Q9NZC4 1-300).
T5 sequence: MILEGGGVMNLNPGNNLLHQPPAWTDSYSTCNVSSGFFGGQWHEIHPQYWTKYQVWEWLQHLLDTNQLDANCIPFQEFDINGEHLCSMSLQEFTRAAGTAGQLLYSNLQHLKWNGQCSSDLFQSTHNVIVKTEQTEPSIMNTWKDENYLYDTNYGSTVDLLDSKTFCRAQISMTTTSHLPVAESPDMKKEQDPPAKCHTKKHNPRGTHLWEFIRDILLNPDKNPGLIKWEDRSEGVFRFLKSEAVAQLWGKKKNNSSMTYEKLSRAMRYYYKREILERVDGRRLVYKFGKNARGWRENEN
Put shortly: as §1

Another assay addresses SPI1 (Homo sapiens, UniProt P17947 1-270). Put shortly:
as §1

In the next assay the target is SPIB (Homo sapiens, UniProt Q01892 1-262). Put shortly:
as §1

The next assay has as its target T6, ELK3 (Homo sapiens, UniProt P41970 1-407).
T6 sequence: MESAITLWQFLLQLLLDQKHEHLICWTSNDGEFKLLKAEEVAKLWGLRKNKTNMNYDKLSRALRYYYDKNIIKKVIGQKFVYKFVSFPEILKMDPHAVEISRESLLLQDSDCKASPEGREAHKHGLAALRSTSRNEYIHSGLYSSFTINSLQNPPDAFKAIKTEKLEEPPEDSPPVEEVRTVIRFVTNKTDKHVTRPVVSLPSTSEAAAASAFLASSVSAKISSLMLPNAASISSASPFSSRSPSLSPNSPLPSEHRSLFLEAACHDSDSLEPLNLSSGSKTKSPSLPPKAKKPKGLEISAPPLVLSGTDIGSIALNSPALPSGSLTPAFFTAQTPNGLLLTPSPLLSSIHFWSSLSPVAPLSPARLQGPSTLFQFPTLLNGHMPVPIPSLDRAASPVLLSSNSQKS
Put shortly:
as §1

ELF1, sequence (P32519 whole entry): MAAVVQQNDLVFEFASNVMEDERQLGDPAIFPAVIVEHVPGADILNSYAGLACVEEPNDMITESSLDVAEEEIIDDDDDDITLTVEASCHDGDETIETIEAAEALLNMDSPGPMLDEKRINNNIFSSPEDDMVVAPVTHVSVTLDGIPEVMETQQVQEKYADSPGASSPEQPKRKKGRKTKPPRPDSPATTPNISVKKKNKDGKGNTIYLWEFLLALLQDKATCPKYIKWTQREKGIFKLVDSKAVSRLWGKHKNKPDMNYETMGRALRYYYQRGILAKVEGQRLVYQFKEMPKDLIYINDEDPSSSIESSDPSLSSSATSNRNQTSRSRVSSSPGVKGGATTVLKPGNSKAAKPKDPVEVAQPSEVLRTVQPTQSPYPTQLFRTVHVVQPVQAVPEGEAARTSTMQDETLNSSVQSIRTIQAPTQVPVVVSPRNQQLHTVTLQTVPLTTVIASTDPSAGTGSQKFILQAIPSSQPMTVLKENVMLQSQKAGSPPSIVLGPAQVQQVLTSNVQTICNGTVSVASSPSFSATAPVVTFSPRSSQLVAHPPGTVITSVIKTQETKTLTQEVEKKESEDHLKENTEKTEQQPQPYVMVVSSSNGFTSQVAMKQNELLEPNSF
SPIB, sequence (Q01892 whole entry): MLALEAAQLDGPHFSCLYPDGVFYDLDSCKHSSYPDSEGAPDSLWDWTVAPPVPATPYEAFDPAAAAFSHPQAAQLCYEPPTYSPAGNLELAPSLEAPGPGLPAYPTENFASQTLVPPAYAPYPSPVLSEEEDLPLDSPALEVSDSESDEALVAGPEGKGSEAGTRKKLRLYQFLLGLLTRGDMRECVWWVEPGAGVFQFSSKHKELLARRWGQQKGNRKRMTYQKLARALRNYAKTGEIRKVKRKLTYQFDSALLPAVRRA

On to CTAACC, for which the binding signal is 1.12 fold enrichment (6-mer frequency, TF over GST control) with FLI1; 1.23 fold enrichment (6-mer frequency, TF over GST control) with ELK1; 1.09 fold enrichment (6-mer frequency, TF over GST control) with GABPA; 1.16 fold enrichment (6-mer frequency, TF over GST control) with ERG; 1.12 fold enrichment (6-mer frequency, TF over GST control) in the assay with ELF1; 1.17 fold enrichment (6-mer frequency, TF over GST control) in the assay with EHF. The binding signal in the assay with SPI1 was 1.14 fold enrichment (6-mer frequency, TF over GST control); in the assay with SPIB, 1.08 fold enrichment (6-mer frequency, TF over GST control); with ELK3, 1.29 fold enrichment (6-mer frequency, TF over GST control).
Turning to CTAACA, the binding signal with FLI1 is 1.28 fold enrichment (6-mer frequency, TF over GST control); with ELK1, 1.24 fold enrichment (6-mer frequency, TF over GST control); with GABPA it was 1.16 fold enrichment (6-mer frequency, TF over GST control); with ERG, 1.21 fold enrichment (6-mer frequency, TF over GST control); with ELF1, 1.25 fold enrichment (6-mer frequency, TF over GST control); with EHF, 1.21 fold enrichment (6-mer frequency, TF over GST control). Moreover, the binding signal is 1.24 fold enrichment (6-mer frequency, TF over GST control) with SPI1; 1.17 fold enrichment (6-mer frequency, TF over GST control) with SPIB; 1.15 fold enrichment (6-mer frequency, TF over GST control) with ELK3.
As for TAACTG, the binding signal in the assay with FLI1 was 1.12 fold enrichment (6-mer frequency, TF over GST control); with ELK1, 1.19 fold enrichment (6-mer frequency, TF over GST control); with GABPA, 1.24 fold enrichment (6-mer frequency, TF over GST control); with ERG, 1.25 fold enrichment (6-mer frequency, TF over GST control); with ELF1, 1.27 fold enrichment (6-mer frequency, TF over GST control); in the assay with EHF, 1.15 fold enrichment (6-mer frequency, TF over GST control). Further, the binding signal was 1.21 fold enrichment (6-mer frequency, TF over GST control) with SPI1; 1.33 fold enrichment (6-mer frequency, TF over GST control) with SPIB; 1.26 fold enrichment (6-mer frequency, TF over GST control) with ELK3.
For the sequence TATTTT, the binding signal was 1.3 fold enrichment (6-mer frequency, TF over GST control) in the assay with FLI1; 1.3 fold enrichment (6-mer frequency, TF over GST control) with ELK1; 1.34 fold enrichment (6-mer frequency, TF over GST control) with GABPA; 1.39 fold enrichment (6-mer frequency, TF over GST control) with ERG; 1.31 fold enrichment (6-mer frequency, TF over GST control) with ELF1; 1.44 fold enrichment (6-mer frequency, TF over GST control) in the assay with EHF. Also, the binding signal is 1.35 fold enrichment (6-mer frequency, TF over GST control) in the assay with SPI1; 1.32 fold enrichment (6-mer frequency, TF over GST control) with SPIB; 1.36 fold enrichment (6-mer frequency, TF over GST control) in the assay with ELK3.
For the sequence TACCTA, the binding signal was 1.32 fold enrichment (6-mer frequency, TF over GST control) with FLI1; 1.26 fold enrichment (6-mer frequency, TF over GST control) in the assay with ELK1; 1.24 fold enrichment (6-mer frequency, TF over GST control) with GABPA; 1.13 fold enrichment (6-mer frequency, TF over GST control) with ERG; 1.34 fold enrichment (6-mer frequency, TF over GST control) with ELF1; 1.22 fold enrichment (6-mer frequency, TF over GST control) with EHF. Besides, the binding signal with SPI1 was 1.28 fold enrichment (6-mer frequency, TF over GST control); with SPIB it was 1.22 fold enrichment (6-mer frequency, TF over GST control); with ELK3 it was 1.23 fold enrichment (6-mer frequency, TF over GST control).
Regarding TATCCG, the binding signal is 2.64 fold enrichment (6-mer frequency, TF over GST control) with FLI1; 2.53 fold enrichment (6-mer frequency, TF over GST control) with ELK1; 2.26 fold enrichment (6-mer frequency, TF over GST control) in the assay with GABPA; 3.2 fold enrichment (6-mer frequency, TF over GST control) with ERG; 2.38 fold enrichment (6-mer frequency, TF over GST control) with ELF1; 2.48 fold enrichment (6-mer frequency, TF over GST control) with EHF. Further, the binding signal is 2.29 fold enrichment (6-mer frequency, TF over GST control) in the assay with SPI1; 2.8 fold enrichment (6-mer frequency, TF over GST control) with SPIB; 2.41 fold enrichment (6-mer frequency, TF over GST control) in the assay with ELK3.
Take AATTGC: the binding signal was 1.44 fold enrichment (6-mer frequency, TF over GST control) in the assay with FLI1; 1.42 fold enrichment (6-mer frequency, TF over GST control) in the assay with ELK1; 1.44 fold enrichment (6-mer frequency, TF over GST control) in the assay with GABPA; 1.3 fold enrichment (6-mer frequency, TF over GST control) with ERG; 1.34 fold enrichment (6-mer frequency, TF over GST control) with ELF1; 1.38 fold enrichment (6-mer frequency, TF over GST control) in the assay with EHF. Besides, the binding signal in the assay with SPI1 is 1.43 fold enrichment (6-mer frequency, TF over GST control); with SPIB it was 1.29 fold enrichment (6-mer frequency, TF over GST control); with ELK3, 1.46 fold enrichment (6-mer frequency, TF over GST control).
As for CTACTG, the binding signal is 1.31 fold enrichment (6-mer frequency, TF over GST control) with FLI1; 1.28 fold enrichment (6-mer frequency, TF over GST control) with ELK1; 1.35 fold enrichment (6-mer frequency, TF over GST control) with GABPA; 1.22 fold enrichment (6-mer frequency, TF over GST control) with ERG; 1.34 fold enrichment (6-mer frequency, TF over GST control) with ELF1; 1.33 fold enrichment (6-mer frequency, TF over GST control) with EHF. For the same sequence, the binding signal with SPI1 is 1.23 fold enrichment (6-mer frequency, TF over GST control); with SPIB it was 1.05 fold enrichment (6-mer frequency, TF over GST control); with ELK3, 1.09 fold enrichment (6-mer frequency, TF over GST control).
